Measurements: PubChem BioAssay AID1619 (SRMLSC, 2009)
Screen size: about 220,000 compounds; about 830 (0.38%) were called active.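 The calls were made as follows: active = compound inhibiting the enzyme by more than half at any dose during confirmatory dose-response retesting; inconclusive = strong single-dose inhibitors picked by rank but not retested; inactive = the rest.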 These entries were drawn from the full list. Potency and affinity values are given separately.

target: Leucine aminopeptidase (Plasmodium falciparum (isolate 3D7)) (UniProt Q8IL11); test: P. falciparum M17LAP inhibitors, primary screen, biochemical, fluorogenic H-Leu-NHMec substrate, 1536-well (AID 1619); conditions: recombinant M17LAP, H-Leu-NHMec fluorogenic kinetic assay; at 30 µM; hits give high values;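 also: plate controls were full reaction with DMSO carrier for no effect and no enzyme background for full effect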
Sequence (Q8IL11 whole entry, looked up): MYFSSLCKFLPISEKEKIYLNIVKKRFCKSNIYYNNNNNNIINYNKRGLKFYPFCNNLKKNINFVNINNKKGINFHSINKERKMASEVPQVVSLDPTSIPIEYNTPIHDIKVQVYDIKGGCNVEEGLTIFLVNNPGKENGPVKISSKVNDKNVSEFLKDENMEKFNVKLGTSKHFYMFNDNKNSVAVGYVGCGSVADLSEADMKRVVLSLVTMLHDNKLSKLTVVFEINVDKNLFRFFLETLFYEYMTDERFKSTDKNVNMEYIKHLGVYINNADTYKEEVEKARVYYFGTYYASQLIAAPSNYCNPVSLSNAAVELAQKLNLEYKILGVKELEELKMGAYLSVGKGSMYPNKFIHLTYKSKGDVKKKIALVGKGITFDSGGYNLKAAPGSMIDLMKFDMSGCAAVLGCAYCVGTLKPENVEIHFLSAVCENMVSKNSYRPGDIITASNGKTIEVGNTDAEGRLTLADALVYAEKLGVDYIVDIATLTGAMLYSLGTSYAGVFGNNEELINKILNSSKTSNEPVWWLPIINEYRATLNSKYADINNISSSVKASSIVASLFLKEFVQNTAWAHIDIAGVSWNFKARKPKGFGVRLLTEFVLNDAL

inhibition, inactive:
COc1ccc(NC(=O)C2CCC(C)(C(=O)O)C2(C)C)cc1 (stereo not drawn) 14.3%
CC1(C(=O)O)CCC(C(=O)Nc2ccccc2)C1(C)C (stereo not drawn) 1.51%
COc1cccc(NC(=O)c2ccc(NC(C)=O)cc2)c1 10.5%
COc1ccc2cc(CCNC(=O)C(C)C)c(=O)[nH]c2c1 9.03%
COc1ccc(NC(=O)CN2CCC(C)CC2)cc1 32.1%
CSc1ccc(Cl)c(C(=O)NCc2ccco2)c1 14.1%
CCCNC(=O)COC(=O)c1cc(SC)ccc1Cl 6.08%
Cc1ccc(N=Cc2cc(C)n(C3CCCC3)c2C)cc1 3.83%
O=C(Nc1cc(F)cc(F)c1)c1ccc(NCCc2ccccc2)c([N+](=O)[O-])c1 5.14%
C=CCOC(=O)C1=C(C)Nc2[nH]c(=O)[nH]c(=O)c2C1c1ccccc1 (stereo not drawn) 16.9%
COc1ccc(Nc2nc3[nH]c(=O)cc(O)c3s2)cc1 23.2%
N#C/C(=C/c1cn(CC(=O)O)c2ccccc12)C(=O)NCc1ccccc1 21.3%
N#C/C(=C/c1cn(CC(=O)O)c2ccccc12)C(=O)Nc1ccccc1 10.1%
Cc1cc2cc(C)c3nnc(SCC(=O)Nc4ccc(S(=O)(=O)N5CCCCC5)cc4)n3c2cc1C -1.16%
O=C(CCN1C(=O)c2ccccc2C1=O)Nc1cccc(S(=O)(=O)NC2=NCCC2)c1 22.4%
CCOc1ccc(NC(=O)c2ccc(NCC(=O)N3CCCCCC3)cc2)cc1 -2.72%
COC(=O)c1ccc(C(=S)N2CCCCC2)cc1 3.47%
Cn1c(=O)c2c(nc(Br)n2Cc2ccccc2Cl)n(C)c1=O 0.26%
Cc1ncc([N+](=O)[O-])n1Cc1ccccc1F 10.8%
O=C(c1ccco1)N1CCN(C(=O)c2ccccc2[N+](=O)[O-])CC1 4.98%
O=C(c1ccc([N+](=O)[O-])cc1)N1CCN(C(=O)c2ccco2)CC1 2.53%
CC(=O)Nc1ccccc1NC(=O)C/C(C)=N/NC(=O)c1ccncc1 7.62%
N#C/C(=N\Nc1ccc(Cl)cc1)C(=O)c1ccsc1 4.01%
CCC(C)NC(=O)c1ccc2c(SCC(=O)O)c3c(nc2c1)CCCC3 (stereo not drawn) 25.2%
CCCCNC(=O)c1ccc2c(SCC(=O)O)c3c(nc2c1)CCCC3 45.8%
CC(C)CCNC(=O)c1ccc2c(SCC(=O)O)c3c(nc2c1)CCC3 7.01%
COc1cc(NC(=O)c2ccc3c(SCC(=O)O)c4c(nc3c2)CCCC4)cc(OC)c1OC 8.1%
O=C(Nc1ccc(Cl)cc1)c1cc(S(=O)(=O)N2CCOCC2)cs1 1.6%
Cc1ccc(C)c(S(=O)(=O)N2CCN(C(=O)c3cnccn3)CC2)c1 6.85%
O=C1CC(CC(=O)N/N=C/c2ccccc2[N+](=O)[O-])=NN1 56.8%
CC1=NNC(=O)C1CCC(=O)N/N=C/c1ccc(Cl)cc1Cl (stereo not drawn) 11.1%
CC1=NNC(=O)C1CCC(=O)N/N=C/c1ccc(C)cc1 (stereo not drawn) 5.32%
CC1=NNC(=O)C1CCC(=O)N/N=C/c1ccccc1 (stereo not drawn) -4.86%
CCCCCC(=O)N/N=C/c1ccccc1[N+](=O)[O-] 36.9%
CC1=NNC(=O)C1CC(=O)N/N=C/c1sccc1C (stereo not drawn) 9.78%
CC1=NNC(=O)C1CCC(=O)N/N=C/c1c(Cl)cccc1Cl (stereo not drawn) -1.12%
O=C(Cc1c(F)cccc1Cl)Nc1cc(S(=O)(=O)N2CCCCC2)ccc1N1CCOCC1 10.3%
COc1cccc(Nc2cc(C)nc3nc(C)nn23)c1 1.55%
Cc1cc(C)c(NC(=O)CCCOC(=O)C2=COCCO2)c(C)c1 12.3%
O=C(NCc1ccco1)C(c1ccccc1)N(Cc1cccnc1)C(=O)Cn1nnc2ccccc21 (stereo not drawn) 2.12%
CCOC(=O)N1CCC(NC(=O)c2cc(S(=O)(=O)N3CCOCC3)ccc2F)CC1 -2.28%
O=C(Nc1ccc(F)c(F)c1)c1cnc(-c2ccccc2)nc1-c1ccccc1 6.48%
COc1ccccc1NC(=S)NCCc1c[nH]c2ccccc12 1.87%
CC1(C)CC2CC(C)(CN2Cc2c(O)ccc3ccccc23)C1 (stereo not drawn) -1.68%
O=C(CCC(=O)N/N=C/c1ccco1)N/N=C/c1ccco1 6.28%
CC1C(=O)NN=C1C(=O)N/N=C/c1ccco1 (stereo not drawn) 5.8%
CCc1cc2cc(OC)ccc2nc1SCC(=O)NNC(=O)c1ccco1 -4.39%
CCOC(=O)CC(=O)CSc1nc2ccc(OC)cc2cc1C -7.77%
COc1ccc2cc(C)c3nnc(SCC(=O)Nc4cc(OC)c(OC)cc4C(=O)O)n3c2c1 3.81%
COc1ccc(OC)c(NC(=O)CSc2nc3ccccc3cc2Cc2ccccc2)c1 -12.8%
CC(C)CN(CC(C)C)S(=O)(=O)N1CCC(C(=O)NCc2ccc3c(c2)OCO3)CC1 -3.17%
Cc1ccc(-n2cccc2/C=C2/C(=N)N3C(=NC2=O)SN=C3S(C)(=O)=O)cc1 26.3%
N=C1/C(=C\c2ccc(-c3ccc(C(=O)O)cc3)o2)C(=O)N=C2SC=C(c3ccccc3)N12 23.3%
CS(=O)(=O)C1=NSC2=NC(=O)/C(=C\c3ccc(-c4ccccc4)o3)C(=N)N21 55.5%
CC(C)S(=O)(=O)C1=NSC2=NC(=O)/C(=C\c3ccc(-c4cccc(C(=O)O)c4)o3)C(=N)N21 46.5%
Cc1ccc(-n2nc(C)c3c2OC(N)=C(C#N)C3c2ccncc2)cc1 (stereo not drawn) 21.6%
Cc1cc(C(=O)NC2CCCCC2)on1 13.6%
O=C(COC(=O)c1cncc(Br)c1)NCc1ccccc1 -0.29%
C/C(=N/O)c1no[n+]([O-])c1/C(C)=N\O 4.25%
COC(=O)CSc1nc2cc(Cl)ccc2c(=O)n1C1CCCC1 -2.31%
Cc1c(N=C(N)/N=C(\N)Nc2ccc(Br)cc2)c(=O)n(-c2ccccc2)n1C -11.5%
CC1CCCCN1S(=O)(=O)c1ccc(N(C(=O)c2cnccn2)C(C(=O)NC2CCCCC2)c2cccs2)cc1 (stereo not drawn) -5%
CC(C)C(=O)c1cc2c(cc1NC(=O)c1cccs1)OCCO2 2.83%
CC(OC(=O)c1cc2c(ccc3ccccc32)oc1=O)c1nc2ccccc2s1 (stereo not drawn) -3.25%
Cc1cc(NCc2ccc3c(c2)OCO3)n2nc(C)nc2n1 -0.05%
COc1cccc(-c2nnn(CC(=O)NC3CCCC3)n2)c1OC 13.1%
COc1cccc(-c2nnn(CC(=O)Nc3ccc(C)cc3C)n2)c1OC -10%
CC(=O)c1cc(CN2CCN(CC=C(C)C)C(CCO)C2)cs1 (stereo not drawn) -1.16%
CC1(C)CC(C#N)(N2CCOCC2)CCO1 (stereo not drawn) -15.2%
COc1cccc2c(SCC(=O)N/N=C/c3ccc(O)cc3O)cc(C)nc12 16.9%
COc1cccc2c(SCC(=O)N/N=C/c3ccccc3)cc(C)nc12 2.63%
Cc1ccc2nc(C(O)C(O)c3nc4ccc(C)cc4[nH]3)[nH]c2c1 (stereo not drawn) 12.8%
Cc1[nH]c(C(=O)N/N=C/c2ccc(N(C)C)cc2)c(C)c1C(=O)N/N=C/c1ccc(N(C)C)cc1 -3.97%
COc1ccc(/C=N/NC(=O)c2[nH]c(C)c(C(=O)N/N=C/c3ccc(OC)cc3)c2C)cc1 -5.84%
O=C(N/N=C/c1cccs1)c1c[nH]c2ccccc12 19.5%
O=C(COc1ccc(C(=O)c2ccccc2)cc1)NCC(=O)Nc1ccccc1Br 0.07%
O=C1/C(=C/c2cccnc2)CCC/C1=C\c1cccnc1 12.8%
N#Cc1cc(-c2ccccc2)nn1-c1ccccc1 -15.3%
Cn1c(-c2ccccc2)n[nH]c1=S -6.39%
O=C(CN1C(=O)CSC1=O)Nc1ccc2c(c1)OCCO2 53.7%
O=C(Nc1ccccc1C(=O)Nc1nncs1)c1ccccc1 11.8%
Cc1nnc(NC(=O)c2ccccc2Br)s1 -1.4%
CCOc1ccccc1C(=O)Nc1nncs1 -3.85%
O=C(Nc1nncs1)c1cccnc1Cl 26.3%
CCCCc1nc2sc3c(c2c(=O)[nH]1)CCC3 -6.58%
COc1ccccc1C1SCCN1S(C)(=O)=O (stereo not drawn) -6.23%
COc1cccc(OCC(=O)O/N=C(\N)c2ccc(OC)c(OC)c2)c1 -15%
COc1ccc2oc(C)c(C(N)=O)c2c1 2.03%
CCOC(=O)CCC(=O)c1c(C)oc2ccc(OC)cc12 9.88%
O=C1NC[C@H](Cc2ccc(O)cc2)N(CCc2cccc3ccccc23)C1=O -2.35%
COc1ccc(NC(=O)CN2C(=O)CSC2=O)cc1 30.1%
CCOc1ccc(N2C(=O)C3CCCN3C2=O)cc1 (stereo not drawn) -1.37%
CCOC(=O)c1ccc(NC(=O)CN2C(=O)CCC2=O)cc1 -7.84%
COc1ccc(NC(=O)CN2C(=O)CSC(C)C2=O)c(OC)c1 (stereo not drawn) 37.7%
CCOc1ccc(NC(=O)CN2C(=O)NC(CCSC)C2=O)cc1 (stereo not drawn) 27.7%
O=C(CN1C(=O)C2CC=CCC2C1=O)Nc1ccc(S(=O)(=O)Nc2ncccn2)cc1 (stereo not drawn) 1.4%
CCOc1ccc(NC(=O)C2CCC(N3C(=O)C4CC=CCC4C3=O)CC2)cc1 (stereo not drawn) 48%
CCOC(=O)c1ccc(NC(=O)CN2C(=O)CSC2=O)cc1 19%
